Results filed as inconclusive are left out. Activity calls are given as the source filed them. Unless noted, calls come from the whole dose curve; as a rule, active = well fitted curve in the direction sought with a large enough effect in the repeat runs; inconclusive = weak or mixed curves; inactive = no such curve, though single readings can be large; an effect the other way counts as inactive or inconclusive.
Columns and labels:
[1] = qHTS assay for small molecule agonists of the p53 signaling pathway (AID 651631; calls by dose curve; note: nearly all actives have a fitted effect of over 15% in size)
Outline: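 Stably transfected HCT-116 cells (beta-lactamase behind p53 response elements) get compounds after a 5 h settling period; 16 h later at 37 °C, FRET substrate is loaded and fluorescence read after 2 h.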

[2] = qHTS assay for small molecules that induce genotoxicity in human embryonic kidney cells expressing luciferase-tagged ATAD5 (AID 651632); note: nearly all actives have a fitted effect of over 15% in size
Outline: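 A rise in luciferase signal from ATAD5-tagged HEK293T cells marks genetic stress. Cells were exposed to compounds for 16 hr at 37C, 5% CO2, then luciferase was quantified after a 30 min room-temperature incubation with Amplite.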

[3] = qHTS assay for small molecule agonists of the p53 signaling pathway - cell viability (AID 651633; calls by dose curve;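 note: p53RE-bla HCT reporter cells with a stable beta-lactamase p53 reporter; series mostly up to about 83 µM; nearly all actives have a fitted effect of over 30% in size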)
Outline: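 p53RE-bla cells, seeded at 4,000 per well and rested 5 h at 37 C/5% CO2, received compounds in DMSO for 16 h at 37 C. CellTiter-Glo was then added, and luminescence was read after 30 min at room temperature to gauge cytotoxicity.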

[4] = qHTS assay for small molecules that induce genotoxicity in human embryonic kidney cells expressing luciferase-tagged ATAD5 - cell viability (AID 651634; calls by dose curve; note: nearly all actives have a fitted effect of over 25% in size)
Outline: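 Cytotoxicity counter-readout: after 15.5 hr compound treatment at 37C, live-cell protease activity in ATAD5-luciferase HEK293T cells measured by CellTiter-Fluor fluorescence, 30 min development at 37C.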

[5] = qHTS assay for small molecule disruptors of the mitochondrial membrane potential - cell viability (AID 720634; calls by dose curve;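 note: human HepG2 liver cancer cells; series mostly up to about 83 µM; nearly all actives have a fitted effect of over 20% in size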)
Outline: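 Cytotoxicity was quantified from ATP content by CellTiter-Glo luminescence in the same wells as the MMP dye read-out. HepG2 (2,000 cells/well) were plated overnight and exposed to compounds for 1 hr at 37 C.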

[6] = qHTS assay to test for compound auto fluorescence at 535 nm (green) in HepG2 cells (AID 720675)
[7] = qHTS assay to test for compound auto fluorescence at 460 nm (blue) in HEK293 cells (AID 720678)
Outline: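 Blue read-out at excitation 405 nm and emission 460 nm follows overnight compound exposure of HEK293 cells at 37C in 5% CO2. Activity is given as auto fluorescence equivalency to triamterene.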

[8] = qHTS assay to test for compound auto fluorescence at 590 nm (red) in HEK293 cells (AID 720679)
Outline: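 Red channel, Ex/Em 540/590nm; signal expressed as equivalency to Rose Bengal sodium. HEK293, 2,000 cells/well, 10% dialyzed FBS; 23 nL compound pinned after 4-5 hr attachment; overnight 37C/5% CO2 before reading.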

[9] = qHTS assay to test for compound auto fluorescence at 535 nm (green) in HEK293 cells (AID 720680)
[10] = qHTS assay to test for compound auto fluorescence at 460 nm (blue) in HEK293 cell free culture (AID 720681)
Outline: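 Test compounds were pinned into cell-free culture medium (DMEM with 10% FBS) and fluorescence was read directly at Ex/Em 405/460 nm. Signals were expressed as fluorescence equivalents of triamterene, with DMSO vehicle as control.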

[11] = qHTS assay to test for compound auto fluorescence at 535 nm (green) in HEK293 cell free culture (AID 720682)
Outline: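 Using fluorescein as calibrant, autofluorescence was quantified at 485/535 nm in cell-free DMEM containing 10% FBS after pintool addition of compound or vehicle.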

[12] = qHTS assay to test for compound auto fluorescence at 590 nm (red) in HEK293 cell free culture (AID 720683)
Outline: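 Tox21 10K library compounds were pinned into cell-free DMEM with 10% FBS and fluorescence was read at excitation 540 nm. Activity is expressed as Rose Bengal sodium equivalency.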

[13] = qHTS assay to test for compound auto fluorescence at 590 nm (red) in HepG2 cell free culture (AID 720684)
Outline: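 Readout: intrinsic compound fluorescence at 590 nm emission after 540 nm excitation, scaled to Rose Bengal sodium. Matrix was cell-free MEM with 10% FBS; DMSO vehicle wells served as control.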

[14] = qHTS assay to test for compound auto fluorescence at 460 nm (blue) in HepG2 cell free culture (AID 720685)
Outline: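 Cell-free plates of MEM plus 10% FBS received 23 nL compound or DMSO vehicle; blue-channel (405/460 nm) intensity scored against triamterene as reference fluorophore.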

[15] = qHTS assay to test for compound auto fluorescence at 535 nm (green) in HepG2 cell free culture (AID 720686)
[16] = qHTS assay to test for compound auto fluorescence at 460 nm (blue) in HepG2 cells (AID 720687)
Outline: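 Cells (2,000/well in MEM with 10% FBS) attached overnight at 37 C, then were exposed to compound or DMSO for 1 hr at 37 C, 5% CO2. Fluorescence read at Ex/Em 405/460 nm, expressed as triamterene-equivalent signal.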

[17] = biological target: Glucocorticoid receptor (Homo sapiens) (UniProt P04150); assay: qHTS assay to identify small molecule agonists of the glucocorticoid receptor (GR) signaling pathway (AID 720691; active = well fitted activation curve with a large enough effect in the signal ratio in the repeat runs, not every such curve was filed as active; the % refers to the signal ratio)
Sequence of Glucocorticoid receptor (Homo sapiens) (P04150 whole entry, looked up): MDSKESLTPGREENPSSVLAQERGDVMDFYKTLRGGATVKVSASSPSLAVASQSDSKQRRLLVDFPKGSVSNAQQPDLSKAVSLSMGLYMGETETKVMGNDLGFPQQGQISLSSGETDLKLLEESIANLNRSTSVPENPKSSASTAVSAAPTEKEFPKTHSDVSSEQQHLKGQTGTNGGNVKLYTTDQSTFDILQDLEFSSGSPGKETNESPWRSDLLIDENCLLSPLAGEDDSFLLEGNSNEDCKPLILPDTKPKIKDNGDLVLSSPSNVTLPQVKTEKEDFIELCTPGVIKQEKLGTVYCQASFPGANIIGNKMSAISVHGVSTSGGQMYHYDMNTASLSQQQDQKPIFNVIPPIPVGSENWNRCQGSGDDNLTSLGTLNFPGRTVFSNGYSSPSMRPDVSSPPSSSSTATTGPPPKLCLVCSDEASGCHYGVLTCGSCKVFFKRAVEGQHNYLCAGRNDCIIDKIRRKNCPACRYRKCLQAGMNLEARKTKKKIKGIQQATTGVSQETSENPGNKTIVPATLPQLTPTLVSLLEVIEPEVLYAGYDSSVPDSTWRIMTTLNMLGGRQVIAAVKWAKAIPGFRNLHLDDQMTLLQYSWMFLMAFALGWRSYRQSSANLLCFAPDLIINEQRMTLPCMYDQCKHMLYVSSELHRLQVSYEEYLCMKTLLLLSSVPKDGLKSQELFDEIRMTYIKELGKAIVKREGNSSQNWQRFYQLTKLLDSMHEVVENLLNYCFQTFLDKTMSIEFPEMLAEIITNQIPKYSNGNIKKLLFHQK
Outline: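 Agonist-mode qHTS in HeLa cells stably expressing a glucocorticoid-response-element beta-lactamase reporter. Fluorescence intensity read with FRET substrate (2 h, room temperature) after 18 h compound treatment at 37 C.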

[18] = biological target: Glucocorticoid receptor (Homo sapiens) (UniProt P04150); assay: qHTS assay to identify small molecule antagonists of the glucocorticoid receptor (GR) signaling pathway (AID 720692; active = well fitted inhibition curve with a large enough effect in the signal ratio in the repeat runs, not every such curve was filed as active; the % refers to the signal ratio)
Outline: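 Inhibition of dexamethasone-driven (5 nM final) beta-lactamase expression was measured in GRE-reporter HeLa cells over 18 h at 37C. Fluorescence was read after 2 h with the B/G FRET substrate at room temperature.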

[19] = qHTS assay to test for compound auto fluorescence at 590 nm (red) in HepG2 cells (AID 720674)
Outline: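 Rose Bengal sodium served as the red fluorophore standard. HepG2 monolayers (overnight attachment, MEM with 10% FBS) were exposed to test compounds for 1 hr at 37 C and read at Ex 540/Em 590 nm.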

[20] = qHTS assay for small molecule disruptors of the mitochondrial membrane potential (AID 720635)
Outline: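 HepG2 cells (2,000/well) attached overnight at 37C, then took compound for 1 hr at 37C, 5% CO2. Mito-MPS dye was added for 30 min; fluorescence was read at 490/535 nm (monomers) and 540/590 nm (aggregates).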
% is set by controls: 0 for no effect and ±100 for the full control effect.

C=C(C)C(=O)OC1CC(C)CC(C)(C)C1 (stereo not given)
inactive: outcome [1] | outcome [2] | outcome [3] | Potency [4] | outcome [5] | outcome [6] | outcome [7] | outcome [8] | outcome [9] | outcome [10] | outcome [11] | outcome [12] | outcome [13] | outcome [14] | outcome [15] | outcome [16] | Potency [17] | outcome [18]

Cc1ccccc1OCC1CO1 (stereo not given)
inactive: outcome [1] | outcome [2] | outcome [3] | Potency [4] | outcome [5] | outcome [6] | outcome [7] | outcome [8] | outcome [9] | outcome [10] | outcome [11] | outcome [12] | outcome [14] | outcome [15] | outcome [16] | Potency [17] | outcome [18]

NC(=O)NNC(N)=O
inactive: outcome [1] | outcome [2] | outcome [3] | Potency [4] | outcome [5] | outcome [19] | outcome [6] | outcome [8] | outcome [9] | outcome [11] | outcome [12] | outcome [15] | outcome [16] | Potency [17]

C=CC(C)(O)CC/C=C(\C)CC (stereo not given)
inactive: outcome [1] | outcome [2] | outcome [3] | Potency [4] | outcome [19] | outcome [6] | outcome [7] | outcome [8] | outcome [9] | outcome [10] | outcome [11] | outcome [12] | outcome [13] | outcome [14] | outcome [15] | outcome [16] | Potency [17] | outcome [18]

NS(=O)(=O)c1ccc(Cl)c(S(N)(=O)=O)c1
inactive: outcome [1] | outcome [2] | outcome [3] | Potency [4] | outcome [5] | outcome [7] | outcome [8] | outcome [9] | outcome [10] | outcome [11] | outcome [12] | outcome [13] | outcome [14] | outcome [15] | outcome [16] | Potency [17] | outcome [18]

CC(C)c1ccccc1O
inactive: outcome [1] | outcome [2] | outcome [3] | Potency [4] | outcome [5] | outcome [19] | outcome [6] | outcome [7] | outcome [8] | outcome [9] | outcome [11] | outcome [12] | outcome [13] | outcome [14] | outcome [15] | outcome [16] | Potency [17] | outcome [18]

CC(C)CCO
inactive: outcome [1] | outcome [2] | outcome [3] | Potency [4] | outcome [5] | outcome [6] | outcome [7] | outcome [8] | outcome [9] | outcome [10] | outcome [11] | outcome [12] | outcome [14] | outcome [15]

C[C@H]1O[C@H](O[C@H]2[C@H](O)[C@@H](O)[C@@H](O[C@H]3[C@H](O)[C@@H](O)[C@H](O)O[C@@H]3CO)O[C@@H]2CO)[C@H](O)[C@@H](O)[C@@H]1N[C@H]1C=C(CO)[C@@H](O)[C@H](O)[C@H]1O
inactive: outcome [1] | outcome [2] | outcome [3] | Potency [4] | Potency [20] | outcome [6] | outcome [7] | outcome [8] | outcome [9] | outcome [10] | outcome [11] | outcome [12] | outcome [13] | outcome [14] | outcome [15] | outcome [16] | outcome [18]

SCCSCCS
inactive: outcome [1] | outcome [2] | outcome [3] | Potency [4] | outcome [5] | outcome [19] | outcome [8] | outcome [9] | outcome [11] | outcome [12] | outcome [13] | outcome [14] | outcome [15] | outcome [16] | Potency [17]

COc1ccc(NS(=O)(=O)c2ccc(N)cc2)nn1
inactive: outcome [1] | outcome [2] | outcome [3] | Potency [4] | outcome [5] | fluorescence, relative to Rose Bengal [19] 0.178% [at 18.6 µM] | fluorescence, % of fluorescein control [6] -0.0175% [at 18.6 µM] | fluorescence, % of triamterene [7] -0.19% [at 18.6 µM] | fluorescence, % of fluorescent control [8] -0.981% [at 18.6 µM] | fluorescence, % of fluorescein [9] -0.0152% [at 18.6 µM] | activity change [11] -0.0484% [at 18.6 µM] | fluorescence, % of fluorescent control [12] -0.041% [at 18.6 µM] | fluorescence, % of fluorescent control [14] -0.109% [at 18.6 µM] | fluorescence, % of fluorescein control [15] -0.0862% [at 18.6 µM] | fluorescence, % of fluorescent control [16] 0.0805% [at 18.6 µM] | Potency [17]

CCCCOC(=O)C(=O)OCCCC
inactive: outcome [1] | outcome [2] | outcome [3] | Potency [4] | outcome [5] | outcome [19] | outcome [8] | outcome [9] | outcome [10] | outcome [11] | outcome [12] | outcome [13] | outcome [15] | Potency [17]

Oc1ccccc1Cc1ccccc1O
inactive: outcome [1] | outcome [2] | outcome [3] | Potency [4] | outcome [19] | outcome [6] | outcome [8] | outcome [9] | outcome [10] | outcome [11] | outcome [12] | outcome [13] | outcome [14] | outcome [15] | Potency [17] | outcome [18]

COC(=O)CCC(=O)O
inactive: outcome [1] | outcome [2] | outcome [3] | Potency [20] | outcome [19] | outcome [6] | outcome [7] | outcome [8] | outcome [9] | outcome [10] | outcome [11] | outcome [12] | outcome [13] | outcome [14] | outcome [15] | outcome [16]

NS(=O)(=O)c1cc2c(cc1Cl)NC(C(Cl)Cl)NS2(=O)=O (stereo not given)
inactive: outcome [1] | outcome [2] | outcome [3] | fluorescence, relative to Rose Bengal [19] 0.314% [at 18.6 µM] | fluorescence, % of fluorescein control [6] 0.136% [at 18.6 µM] | fluorescence, % of triamterene [7] -0.178% [at 18.6 µM] | fluorescence, % of fluorescent control [8] -0.0605% [at 18.6 µM] | fluorescence, % of fluorescein [9] 0.0129% [at 18.6 µM] | fluorescence, % of fluorescent control [10] -0.0271% [at 18.6 µM] | activity change [11] -0.0213% [at 18.6 µM] | fluorescence, % of fluorescent control [12] 0.0566% [at 18.6 µM] | fluorescence, % of Rose Bengal [13] -0.224% [at 18.6 µM] | fluorescence, % of fluorescent control [14] -0.0397% [at 18.6 µM] | fluorescence, % of fluorescein control [15] -0.0047% [at 18.6 µM]

CC(C)C(=O)c1ccccc1
inactive: outcome [1] | outcome [2] | outcome [3] | Potency [4] | outcome [19] | outcome [6] | outcome [8] | outcome [9] | outcome [10] | outcome [11] | outcome [12] | outcome [14] | outcome [15]

CC(C)CCCC(C)CC=O (stereo not given)
inactive: outcome [1] | outcome [2] | outcome [3] | outcome [5] | outcome [19] | outcome [6] | outcome [7] | outcome [8] | outcome [9] | outcome [11] | outcome [12] | outcome [13] | outcome [15]

From PubChem BioAssay (Tox21)
